Data on 40 molecules can be found in PubChem BioAssay (NCATS).

Each structure is given as a SMILES string. Records with an inconclusive call do not appear. A number with no mark means an inactive call. The source made the active and inactive calls. The call rests on the fitted dose curve; in most records, active means well fitted cell-killing curve with a large enough effect; inconclusive means small, poorly fitted or top-dose-only effect; inactive means flat fitted curve, though single readings scatter.
Potency means the concentration at half of the fitted maximal effect.

A short description of this test: Cell Viability - LYMP2-011 (AID 969). Further: nearly all actives have a fitted effect of over 60% in size.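 On viability change, negative = cytotoxic: 0% = DMSO only and full inhibition = 92 µM tetraoctylammonium bromide.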 The settings on record: LYMP2-011 lymphoblastoid cells viability; series mostly up to 92.2 µM; viability change, negative = cytotoxic: at the top concentration. From the text:
NIH Chemical Genomics Center [NCGC]
NIH Molecular Libraries Screening Centers Network [MLSCN]
National Institutes of Environmental Health Sciences [NIEHS]
National Toxicology Program [NTP]
We have developed a 1536-well cell-based assay for quantitative high throughput screening (qHTS) against a number of cell lines to determine in vitro cytotoxicity of small molecules. This particular assay uses a human lymphoblastoid cell line (LYMP2-011) purchased from Coriell Institute for Medical Research.
NCGC Assay Protocol Summary:
The CellTiter-Glo luminescent cell viability assay (Promega) is a homogeneous method to measure the number of viable cells in culture. The end point readout of this assay is based on quantitation of intracellular ATP, an indicator of metabolic activity, using the luciferase reaction. Luciferase catalyzes the oxidation of beetle Luciferin to oxyluciferin and light in the presence of ATP. The luminescent signal is proportional to amount of ATP present.
Using the CellTiter-Glo luminescent cell viability assay, the amount of cellular ATP was measured in the lymphoblastoid cell line with complete culture medium following compound treatment for 24 hours. The assay was performed in opaque white Kalypsys 1536-well plates. In the screen, tetraoctylammonium bromide was used as positive control. Library compounds were measured for their ability to cause acute toxicity in the cell line, as reflected by a decrease in intracellular ATP levels, in a concentration-dependent manner. […] AC50 values were determined from concentration-response data modeled with the standard Hill equation.
qHTS protocol for CellTiter Glo lymphoblastoid cellular assay
[Step] [Parameter] [Value] [Description]
1. Reagent; 5 uL; 2500 lymphoblastoid cells/well
2. Time; 5 hr; 37 C incubation
4. Controls; 23 nL; Tetraoctylammonium bromide 6.4pM to 92 uM
5. Time; 24 hr; 37 C incubation
6. Reagent; 5 uL; CellTiter Glo reagent
7. Time; 30 min; Room Temperature
8. Detection; Luminescence; Viewlux plate reader
Keywords: cell viability, cytotoxicity, lymphoblastoid cell line, luminescence, NTPHTS, NTPHTS_NCGC, NIEHS, DSSTox, MLSMR, MLSCN, NIH Roadmap, qHTS, NCGC
As for `CCC(C)O` (stereo not given), the “viability change, negative = cytotoxic” value is -2.69%.
For `NC(=O)c1cccc([N+](=O)[O-])c1`, the “viability change, negative = cytotoxic” value was -2.79%.
`Nc1ccc(Cl)cc1[N+](=O)[O-]`: the “viability change, negative = cytotoxic” value was 0.196%.
Turning to `CCC=O`, the “viability change, negative = cytotoxic” value was -5.72%.
On to `O=C1CCCCC1`, for which the “viability change, negative = cytotoxic” value was -2.36%.
With `CC(C)(C)c1ccc(OCC2CO2)cc1` (stereo not given), the “viability change, negative = cytotoxic” value is -14.9%.
In the case of `COC(=O)CCCC(=O)OC`, the “viability change, negative = cytotoxic” value was 1.62%.
The same measure, in the same setting: in the case of `CCCCC=O` it was -3.97%; in that of `CCCOCC(C)OCC(C)O` (stereo not given), 4.2%; in that of `CCCCOCCOCCSC#N`, 2.44%.
In the case of `O=Cc1c(Cl)cccc1Cl`, the “viability change, negative = cytotoxic” value was 0.0365%.
Regarding `S=C([S-])NCCNC(=S)[S-].[Zn+2]`, the “viability change, negative = cytotoxic” value is -10.7%.
Consider `CCC(C)(C)C`, for which the “viability change, negative = cytotoxic” value was -0.514%.
Still for that read-out and setting: under `Cc1ccc2cccnc2c1` stands 1.29%; under `Cc1ccc2oc(=O)ccc2c1`, -2.13%.
As to `CC(O)CC(C)O` (stereo not given), the “viability change, negative = cytotoxic” value was -4.49%.
Regarding `NC(=O)c1ccccc1[N+](=O)[O-]`, the “viability change, negative = cytotoxic” value was 3.48%.
Turning to `CC(=O)C1(C)CC2=C(CCCC2(C)C)CC1C` (stereo not given), the “viability change, negative = cytotoxic” value was -3.95%.
The same measure, in the same setting: under `CC(C)Nc1ccccc1` stands 2.33%; under `Cc1ccco1`, -6.57%.
`CCCCC/C=C/C=C/C=O`: the Potency is 39.8 µM (active).
With `CCNc1ccccc1`, the “viability change, negative = cytotoxic” value was 3.65%.
The same measure, in the same setting: in the case of `C/C(C=O)=C/c1ccccc1` it was -6.89%.
Take `NC=O`: the “viability change, negative = cytotoxic” value was 2.45%.
Consider `O=C(O)c1ccc(C(=O)O)cc1`, for which the “viability change, negative = cytotoxic” value is -0.578%.
`NCCCCCCN`: the “viability change, negative = cytotoxic” value is 0.538%.
`CCCCC(CC)C(=O)O` (stereo not given): the “viability change, negative = cytotoxic” value was 0.392%.
Regarding `O=C1OC(=O)c2c(Cl)c(Cl)c(Cl)c(Cl)c21`, the “viability change, negative = cytotoxic” value was 6.58%.
In the case of `CCOC(=O)OCC`, the “viability change, negative = cytotoxic” value was 3.43%.
Still for that read-out and setting: under `Cc1ccc2c(c1[N+](=O)[O-])C(=O)c1ccccc1C2=O` stands -8.65%; under `CCOc1cc(OCC)c(C(C)=O)cc1OCC`, -4.39%.
Regarding `Cc1ccc([N+](=O)[O-])c(N)c1`, the “viability change, negative = cytotoxic” value is 8.51%.
For the molecule `O=[N+]([O-])c1cccc(Cl)c1`, the “viability change, negative = cytotoxic” value was 4.37%.
Consider `CCc1ccccc1`, for which the “viability change, negative = cytotoxic” value is 4.67%.
Consider `N#Cc1ccccc1`, for which the “viability change, negative = cytotoxic” value is -2.64%.
Still for that read-out and setting: under `C=CCOC(=O)CCCCCCCC` stands -2.05%; under `C1CCCC1`, -5.36%; under `C=Cc1ccccc1C=C`, 3.35%.
In the case of `CCC(C)(C)OC`, the “viability change, negative = cytotoxic” value is 2.13%.
For `Nc1nc(-c2ccccc2)cs1`, the “viability change, negative = cytotoxic” value was -3.14%.
